Screening data deposited in PubChem BioAssay by Broad Institute.
Glyco luc inh: increase of ERlucT glycosylation luciferase signal, primary screen, N-linked glycosylation inhibitor project, D54 ERlucT cells, luminescence, set 2. D54 ERlucT glycosylation luciferase reporter, 24 h; percent of 100 nM tunicamycin response. reporter increase, % at 12.5 µM. 360,000 compounds, 0.23% hits;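 active = mean luciferase reporter signal, scaled so untreated is 0 and the glycosylation-blocking control 100, at or above a set limit in every replicate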;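 note: luciferase carries N-glycosylation sites so blocking glycosylation raises the light; 0% = median of neutral control wells and 100% = median of 100 nM tunicamycin wells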
RAD52 inh: RAD52 DNA annealing inhibitors, primary screen, biochemical, FRET, single point, set 2. recombinant RAD52 DNA annealing, FRET fluorescence. inhibition, % at 18.7 µM. 360,000 compounds, 0.46% hits. AID 651710, 2012;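 active = every replicate showing at least 50% inhibition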
Casp6 inh: human caspase-6 inhibitors, primary screen, biochemical, VEID-R110 fluorescence, single point, set 2. purified caspase-6, Z-VEID-R110 cleavage fluorescence. P55212. inhibition, % at 12.5 µM. 350,000 compounds, 0.53% hits;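 active = mean inhibition across replicates at least about 35%, with every replicate also reaching that limit, limit read from the data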;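 note: 0% = median of neutral control wells and 100% = no fluorescence left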
MLL AF4-AF9 inh: inhibitors of AF4 peptide binding to AF9, primary screen, biochemical, AlphaScreen, biotin-AF4 peptide, FLAG-AF9, single point; Protein AF-9 (Homo sapiens), P42568; inhibition, % at 10 µM; 350,000 compounds, 0.47% hits; AID 651704, 2012;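 active = every replicate reaching a set inhibition limit, whatever the replicate mean, cut at about 25% in these data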;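 note: 0% = plate neutral control median and 100% = total signal loss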
RAD54 inh: inhibitors of human RAD54 branch migration, primary screen, biochemical, fluorescence, single point | inhibition, % at 10.4 µM | 360,000 compounds, 0.14% hits | DNA repair and recombination protein RAD54-like (Homo sapiens), Q92698 | RAD54 Holliday junction branch migration, FAM/BHQ fluorescence;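 active = mean normalized replicate activity at least 40 and at least half of replicates scoring 40 or more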;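 note: 0% = median of neutral control wells and 100% = median of positive control wells; inhibitors cause a drop in the FAM fluorescence signal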
Target sequence (Q92698 whole entry, looked up): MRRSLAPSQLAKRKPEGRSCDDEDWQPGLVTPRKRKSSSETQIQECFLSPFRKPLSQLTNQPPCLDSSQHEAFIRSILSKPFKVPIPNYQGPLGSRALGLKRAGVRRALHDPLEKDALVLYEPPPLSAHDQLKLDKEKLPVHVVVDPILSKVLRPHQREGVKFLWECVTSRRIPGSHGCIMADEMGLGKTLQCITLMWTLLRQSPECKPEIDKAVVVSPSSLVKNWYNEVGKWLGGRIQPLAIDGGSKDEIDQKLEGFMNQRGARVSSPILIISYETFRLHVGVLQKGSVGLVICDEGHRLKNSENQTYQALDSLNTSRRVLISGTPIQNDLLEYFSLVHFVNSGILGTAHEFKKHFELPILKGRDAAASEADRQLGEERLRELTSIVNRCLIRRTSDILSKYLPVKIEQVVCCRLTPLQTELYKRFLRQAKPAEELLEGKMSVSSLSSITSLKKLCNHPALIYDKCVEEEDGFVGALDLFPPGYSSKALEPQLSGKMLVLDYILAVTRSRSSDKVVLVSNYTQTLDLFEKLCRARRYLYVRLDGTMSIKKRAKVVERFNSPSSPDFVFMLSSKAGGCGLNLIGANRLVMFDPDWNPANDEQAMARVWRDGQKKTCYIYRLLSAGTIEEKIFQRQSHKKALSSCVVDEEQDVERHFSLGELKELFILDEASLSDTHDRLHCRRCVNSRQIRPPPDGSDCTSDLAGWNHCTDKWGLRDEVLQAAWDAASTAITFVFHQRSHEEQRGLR
Active calls of the source: *; u = inconclusive; x = no result shown; ! = not confirmed by another sample. In the library only some 1.2% were active in any assay of this set; here they are far more common.

SMILES	Glyco luc inh	RAD52 inh	Casp6 inh	MLL AF4-AF9 inh	RAD54 inh
CC(=O)NC1C(=O)N(CCN2CCOCC2)c2ccc(Br)cc21 (centres undefined)	2.7	23.2	34.5	16.1	-17.6
COc1ccc(C(=O)/C=C/c2ccc(OC(=O)c3cc(OC)c(OC)c(OC)c3)cc2)cc1	42.3*	-3.9	-1.8	11.9	-7.5
CN1OC[C@@H]2CN(Cc3ccccc3)[C@H](c3ccc(N4CCCCC4)cc3)C[C@@H]21	0.3	-40.1	-0.7	27.9*	0.9
CCn1c(SCC(=O)Nc2ccc(C(C)=O)cc2)nc2c([nH]c3ccccc32)c1=O	91.6*	-9.8	-1.3	-5.7	2.6
Cc1ccc(S(=O)(=O)N(C)C[C@@H]2Oc3cc(C#Cc4ccccc4)ccc3S(=O)(=O)N([C@@H](C)CO)C[C@@H]2C)cc1	x	-9.5	39.1*	-2.4	-5.1
C[c-]1[c-](C)[c-](C)[c-](C)[c-]1C.[Fe].c1cc2nccc(N3CCCC3)[c-]2c1 (centres undefined)	1.3	-58.2	38.0*!	-5.1	-12.6
CC(C)NC(=O)N(C)C[C@H]1OCc2ccccc2-c2ccccc2C(=O)N([C@@H](C)CO)C[C@@H]1C	x	-0.6	-1.7	-4.9	0.3
CN1c2ccc(C3=CCCCC3)cc2[C@H]2[C@H](CCN2C(=O)C2CCCCC2)[C@@H]1CO	x	21.5	-1.4	30.4*	x
COc1cccc(-c2ccc(C3[C@@H]4CN(S(=O)(=O)c5ccccc5C)C[C@H]3N4)cc2)c1 (some centres undefined)	x	73.0*!	0.2	-0.2	x
COc1cc(F)ccc1-c1csc(C(NC(C)=O)c2ccc(F)c(F)c2)n1 (centres undefined)	42.2*	-8.9	-0.7	-4.2	5.2
O=C(COC(=O)Cc1ccc(S(=O)(=O)N2CCOCC2)s1)Nc1ccc(F)cc1F	3.3	-175.3	43.0*	-2.7	8.1
N#CC1(NC(=O)CSc2nnc(COc3ccccc3F)n2N)CCCCC1	2.2	-16.5	71.9*	1.1	x
N#Cc1nc(COc2ccccc2)oc1N1CCCC1	-3.2	x	x	x	1.8
O=C(O)c1ccc(-n2cccc2/C=C2/NC(=O)N(c3cccc(Cl)c3)C2=O)cc1	0.2	-36.2	80.8*	-2.6	x
COc1cccc(-c2ccc(C3[C@@H]4CN(C(=O)Nc5ccc(F)cc5)C[C@H]3N4)cc2)c1 (some centres undefined)	x	41.2	-2.0	7.6	x
Nn1c(COc2ccccc2F)nnc1SCC(=O)NC1CCCC1	-1.3	-1.7	-4.2	-1.7	1.5
CC=Cc1ccc2n(c1=O)C[C@@H]1[C@@H](CO)[C@H](C(=O)NCc3ccccc3)N(CCC(F)(F)F)[C@H]21 (mixture of isomers)	x	-17.3	-3.8	1.0	-10.2
CNC(=O)C[C@H]1CC[C@@H]2[C@H](COc3ccc(NC(=O)Nc4cccc(Cl)c4)cc3C(=O)N2C)O1	x	-1.8	-1.1	-0.7	3.6
COc1ccc(C(CCN2CCCC(C)C2)c2c(OC)cc(OC)c3c(-c4ccccc4)cc(=O)oc23)cc1 (centres undefined)	-8.7	1.8	9.1	27.3*	9.4
CCOc1ccc(-c2nc(C#N)c(N3CCN(Cc4ccccc4)CC3)o2)cc1	0.1	11.0	-1.9	52.9*	-2.9
CCn1c2ccccc2c2cnc(N=CN(C)C)c(C#N)c21	-7.6	x	x	x	11.5
C[C@H]1CN([C@@H](C)CO)C(=O)c2c(c3ccccc3n2C)-c2ccccc2CO[C@H]1CN(C)Cc1ccc(Cl)c(Cl)c1	x	1.0	-2.8	0.9	x
CCOC(=O)[C@H]1[C@H]2COc3ccc(OC)cc3[C@@H]2N2C(=O)c3cc(OC)c(OC)cc3NC(=O)[C@@]12C	30.8*	1.4	1.4	2.9	14.8
O=C(C[C@@H]1C[C@@H]2c3cc(NC(=O)CC4CC4)ccc3O[C@@H]2[C@H](CO)O1)NCc1ccc2c(c1)OCO2	x	7.8	1.2	-2.6	-2.7
C[C@@H]1CN([C@H](C)CO)C(=O)c2cc(NC(=O)Nc3ccc4c(c3)OCO4)ccc2O[C@@H](C)CCCCO[C@H]1CN(C)Cc1ccc(Cl)c(Cl)c1	x	5.7	0.7	6.5	-0.5
SMILES	Glyco luc inh	RAD52 inh	Casp6 inh	MLL AF4-AF9 inh	RAD54 inh
COC(=O)C[C@@H]1CC[C@H](NC(=O)c2ccc3c(c2)OCO3)[C@@H](CO)O1	x	-11.4	42.7*	-2.9	x
C#CCOCCOCCOCCNc1nc(N2CCN(C(=O)[C@H](CCCCN)n3cc(C(N)[C@H](C)CC)nn3)CC2)nc(N2CCN(C(=O)[C@H](CCC(=O)O)n3cc(C(N)[C@H](C)CC)nn3)CC2)n1 (some centres undefined)	1.7	x	x	x	-38.7
C[C@H](CO)N1C[C@H](C)[C@H](CN(C)Cc2ccc3c(c2)OCO3)Oc2ccc(NC(=O)Nc3ccc4c(c3)OCO4)cc2CC1=O	x	-0.8	1.2	1.9	8.6
CC(C)NC(=O)Nc1ccc2c(c1)C(=O)N([C@@H](C)CO)C[C@H](C)[C@H](CN(C)Cc1ccc(C(=O)O)cc1)OCCCC[C@@H](C)O2	x	-16.4	16.1	-5.9	1.7
COc1ccc2nc3cc(Cl)ccc3c(C#N)c2c1	-0.3	-14.5	7.3	-0.1	2.6
O=C1N/C(=C/c2cccn2-c2ccccc2)C(=O)N1Cc1ccccc1F	-0.9	x	x	x	x
CN(C)c1ccc(CN2CCC(C(=O)NC(c3ccc(F)cc3)c3ccc4ccccc4n3)CC2)cc1 (centres undefined)	-4.4	4.7	7.2	42.4*	7.5
Cc1noc(C)c1NC(=O)N(C)C[C@@H]1Oc2c(NC(=O)Nc3ccc(C(F)(F)F)cc3)cccc2C(=O)N([C@H](C)CO)C[C@H]1C	x	5.5	3.1	-1.8	-6.3
c1ccc(C2c3[nH]c4ccccc4c3CCN2Cc2cccn2-c2ccccn2)nc1 (centres undefined)	0.5	-5.1	-5.2	u	5.7
CC(=O)c1cccc(-c2cnc3c(NC=O)cc(-c4ccccc4)cn23)c1	3.1	-85.4	-0.8	-0.1	3.2
O=c1[nH]c(=O)n(C2CC(O)C(CO)O2)cc1Br (centres undefined)	35.8*	-6.8	-0.6	-1.7	x
CS(=O)(=O)c1cccc(C(=O)Nc2ccc(-c3nc4ccccc4[nH]3)cc2)c1	46.0*	-9.9	2.6	-0.1	-0.1
Cc1occc1C(=O)NCc1ccco1	0.3	-6.3	40.8*	-4.0	x
O=C(COc1ccc2ccc(=O)oc2c1)Nc1ccc(N2CCCCC2)cc1	-1.9	66.0*	-54.9	46.9*	0.2
COC(=O)c1ccccc1NC1c2ccccc2C(=O)N1c1cccnc1 (centres undefined)	0.4	-11.8	1.6	54.9*	11.1
COc1cccc(NC(=O)Nc2ccc3c(c2)OC[C@H](C)NC[C@H](C)[C@@H](OC)CN(C)C3=O)c1	x	4.9	-6.5	5.0	x
CN(C)CCCN1c2ccc(O)cc2Sc2ccc(Cl)cc21	10.1	48.6	-12.5	51.3*	28.1
O=c1ccc2[n+]([O-])c3ccc(O)cc3oc-2c1	5.1	-293.1	87.9*	42.7*	x
COc1ccc2c3c([nH]c2c1)[C@@H](CO)N(C(=O)Nc1cccc(F)c1)CC31CCN(CC2CC2)CC1	x	-4.7	-0.2	25.4*	x
N#C[C@@H]1[C@H](c2ccc(C3=CCCCC3)cc2)[C@H](CO)N1C(=O)NC1CCCC1	x	x	x	0.1	x
